aSyn 5UTR act: Activators working through SNCA 5'UTR binding (MLPCN) | alpha-synuclein 5'UTR reporter, activators screen | activity score, % (tested at 7.5 µM), hits read low | hit rate 7.1% among 300,000; in the data active means activity score below about -60%
Starred values were filed as active, the others as inactive. These entries were drawn from the full list.

SMILES	aSyn 5UTR act
COC(=O)c1cccc(N/C=C(\[N+](=O)[O-])S(=O)(=O)c2ccccc2)c1	-62*
Cc1nn(-c2nc3ccccc3s2)c(N)c1-c1ccc(Cl)cc1	-203*
Cc1cc(C(=O)COC(=O)c2ccc([N+](=O)[O-])o2)c(C)n1CC1CCCO1 (stereo not drawn)	-128*
Nc1cc(-c2nc3ncccc3o2)ccc1Cl	-273*
S=C(NCCc1ccccn1)NC1CC2CCC1C2 (stereo not drawn)	-62*
Cc1occc1C(=O)N/N=C/c1cccs1	-82*
O=C(Nc1ccc(C(=O)N2CCOCC2)cc1)Nc1cccc(Cl)c1	-139*
O=C(c1nn2c(C(F)(F)F)cc(-c3ccco3)nc2c1Br)N1CCCc2ccccc21	93
Cc1cccc(NC(=O)c2oc3c(c2C)C(=O)CC(C)(C)C3)n1	-83*
COC(=O)CC(=O)CSc1nc2c(cc1C#N)CCCCC2	-62*
Cc1cc2cc(CCNC(=O)c3cccs3)c(=O)[nH]c2cc1C	-149*
Cc1ccc(N2C(=O)c3ccccc3C2O)nc1 (stereo not drawn)	73
NC(N)=N/N=C/c1ccc(OCc2ccccc2)c(OCc2ccccc2)c1	106
CCCCN(C)C(=O)CCC(=O)Nc1ccc2nc(N3CCOCC3)cc(C)c2c1	-76*
O=C1c2ccccc2C(=O)c2cc(NC(=O)C3CC3)ccc21	-161*
Cc1ccc(OC/C(=N\O)C(C)(C)C)c([N+](=O)[O-])c1	-77*
CC(Sc1nnc(NCc2ccccc2)s1)C(=O)Nc1ccc2c(c1)C(=O)c1ccccc1C2=O (stereo not drawn)	-165*
CC(C)Cc1ccc(/C=C/C(=O)N2CCOCC2)cc1	-161*
COc1ccc(-c2cc(C(=O)Nc3cccc(C(C)=O)c3)no2)cc1	-76*
Cn1ccnc1Sc1ccc(/C=N/NC(=O)c2ccccc2O)cc1[N+](=O)[O-]	-62*
COc1c(C(=O)Nc2ccc(Br)cn2)ccc2ccccc12	-167*
CCc1nnc(NC(=O)C2Cc3ccccc3CN2S(=O)(=O)c2cccs2)s1 (stereo not drawn)	-105*
O=C(CCCc1ccccc1)N1CCc2ccccc21	-117*
COc1cc2ccccc2cc1C(=O)Nc1ccc(Cc2ccncc2)cc1	-129*
O=[N+]([O-])c1cc(C=Nc2ccc3ccccc3c2)ccc1Br	-119*
SMILES	aSyn 5UTR act
Brc1ccccc1OCCCn1cnc2ccccc21	-93*
COc1ccccc1NC(=O)c1cc2ccccc2o1	-92*
O=C(c1ccco1)N1CCCC(Nc2ccc3c(c2)OCCO3)C1 (stereo not drawn)	-79*
COc1cc2ccccc2cc1C(=O)Nc1cccnc1	-139*
Cc1cc(C)nc(Nc2n[nH]c(COc3ccccc3)n2)n1	-110*
CC(C)CN(C)C(=O)CCc1nnc(Cc2cccc(C(F)(F)F)c2)o1	-143*
CCCCCCCn1c2c(c(=N)c3ccccc31)CCC2	79
CCOc1ccc(N(CC(=O)Nc2ccc(OC)cc2)S(C)(=O)=O)cc1	-69*
CCOc1ccc2nc(NC(=O)C34CC5CC(CC(NC(C)=O)(C5)C3)C4)sc2c1	-132*
Cc1cc2ccccc2n1CCNC(=O)c1ccc(Br)o1	-78*
O=C(Nc1cccc(Cl)c1)c1ccc(Cn2cc(Cl)cn2)cc1	-70*
Cn1ncc2c(Nc3ccc4ccccc4c3)ncnc21	-164*
CCC1CCCCN1CCCNC(=O)c1ccc2nc(N3CCCCC3)sc2c1 (stereo not drawn)	-280*
CN1C/C(=C\c2ccc(N3CCOCC3)cc2)C(=O)/C(=C/c2ccc(N3CCOCC3)cc2)C1	-427*
COc1cccc(/C=N/Nc2nccnc2Cl)c1O	90
COc1ccc2nc(NC(=O)C3CCN(C(=O)c4ccco4)CC3)sc2c1	-73*
Cc1nc(C(F)(F)F)ccc1C(=O)Nc1ccc2ccccc2n1	-94*
N#Cc1nc(-c2ccc(Cl)cc2)oc1NCCc1ccccn1	-156*
Clc1cccc(Cl)c1Cn1ccc(C2CC2)n1	-100*
Cc1cc(N2CCCC2)ccc1/C=C1\NC(=S)N(C)C1=O	-261*
CC1(C)Cc2nc3sc(C(=O)NCCCO)c(N)c3cc2CO1	-69*
Cc1c(N=c2c(=O)c3ccccc3c2=O)c(=O)n(-c2ccccc2)n1C	-140*
Cc1ccc(C(=O)N/C(=C\c2ccccc2)C(=O)OCc2ccccc2)cc1	-122*
c1cnc2nc(-c3ccc4c(c3)OCO4)cn2c1	-93*
O=C(Cc1noc2ccccc12)Nc1ccc(Cl)cc1	-69*
SMILES	aSyn 5UTR act
CC(=O)Nc1ccc2nc(N)sc2c1	-107*
O=C1/C(=C/c2cccnc2)CC/C1=C\c1cccnc1	-65*
Cc1nnsc1S(=O)(=O)Cc1ccccc1C(F)(F)F	-76*
COc1cc(C(=O)Nc2ccc3c(c2)OCCO3)ccc1OC(F)F	-153*
C=C(C)CNC(=O)CCc1nnc(C2(c3ccc(Cl)cc3)CCC2)o1	-98*
O=C(Nc1ccc2c(c1)OCO2)c1ccc(Cl)nc1	-90*
O=C(/C=C/c1ccc(Cl)cc1Cl)N1CCc2ccccc21	-192*
Cc1ccc(-c2nnc(-c3cccs3)o2)cc1	-93*
CCCOc1ccc(/C=C/C(=O)N2CCOCC2)cc1	-68*
O=c1oc2ccccc2cc1-c1csc(NN=C2CCCCC2)n1	-122*
O=C(Nc1ccccc1)Nc1ccc(F)cc1F	-115*
O=C(c1ccc(Cl)cc1)c1coc2ccc(O)cc12	-128*
Cc1ccc(Nc2nc3ccccc3[nH]2)nc1	-220*
CSc1ccc(C(=O)/C=C/c2ccc(N)cc2)cc1	-204*
COc1ccccc1C(=O)Nc1ccc2c(C)cc(=O)oc2c1	-154*
O=C(Nc1nc2ccccc2[nH]1)c1cccc([N+](=O)[O-])c1	-250*
O=C(Nc1ccc(N2CCN(C(=O)c3ccccc3F)CC2)cc1)c1cncc(Br)c1	-74*
CC(=O)Nc1cccc(OCCCNC(=O)c2ccc(C(C)(C)C)cc2)c1	-72*
COc1ccc2cc(C(=O)NCc3ccco3)c(=O)oc2c1	-93*
Cc1c(C(=O)Nc2ccccc2)sc2nc(-c3ccccc3)cn12	-160*
N/C(=N\OC(=O)COc1ccc2ccccc2c1Br)c1ccccn1	-107*
O=C(c1ccco1)N1N=C(c2ccc3nccnc3c2)CC1c1ccccc1 (stereo not drawn)	-67*
O=[N+]([O-])c1ccc(N=Nc2ncc[nH]2)cc1	-96*
CCn1nnc(NC(=O)c2cc3ccccc3o2)n1	-168*
N=C1N(/N=C/c2ccccc2)C(=Nc2ccccc2)C(=S)N1c1ccccc1	-186*
SMILES	aSyn 5UTR act
Cc1cccc(/C(N)=N/OC(=O)CCC2CCCCC2)c1	-109*
N/C(=N\OC(=O)COc1ccc(Br)cc1Cl)c1cccnc1	-155*
Oc1ccc(Br)cc1C=Nc1cccn2cc(-c3ccccc3)nc12	-80*
CCOC(=O)/C(C#N)=C\C=C1C=CN(C)C=C1	-150*
COc1ccc(NC(=S)Nc2cc(C)[nH]n2)cc1Cl	-125*
CC(C)(C)c1nnc(N/N=C/c2cc(Br)ccc2O)n(N)c1=O	116
Cc1cc(N/C=C/C(=O)c2ccccc2)ccc1Br	-78*
COc1cc(CNc2ccc3[nH]c(=O)[nH]c3c2)ccc1OCc1cccc(C)c1	-84*
N#Cc1c(NC(=O)CCCC(=O)O)sc2c1CCCCC2	90

Screening data from PubChem BioAssay.
